# Assay results reported in PubChem BioAssay (Tox21).
# A number with no mark means an inactive call. Inconclusive results are not listed. Entries that show only a call come without a potency. Activity calls are given as the source filed them. Unless noted, calls come from the whole dose curve; as a rule, active = well fitted curve in the direction sought with a large enough effect in the repeat runs; inconclusive = weak or mixed curves; inactive = no such curve, though single readings can be large; an effect the other way counts as inactive or inconclusive.
# Tests used:
# [1] = qHTS assay to identify small molecule antagonists of the estrogen related receptor (ERR) signaling pathway from Tox21 library - cell viability counter screen (AID 1224834); note: nearly all actives have a fitted effect of over 30% in size; note: potency is the fitted concentration of half-maximal effect
# Method in brief: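 Compounds in DMSO were pinned onto ERR cells that had been incubated for 6 h, and the plates were held at 37 C for 17.5 h. CellTiter-Fluor reagent was then added and fluorescence was measured after 30 min.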
# [2] = biological target: Luciferin 4-monooxygenase (Photinus pyralis) (UniProt P08659); assay: qHTS assay to identify small molecule inhibitors of firefly luciferase (AID 1224835); note: nearly all actives have a fitted effect of over 25% in size
# Chain of Luciferin 4-monooxygenase (Photinus pyralis) (P08659 whole entry, looked up): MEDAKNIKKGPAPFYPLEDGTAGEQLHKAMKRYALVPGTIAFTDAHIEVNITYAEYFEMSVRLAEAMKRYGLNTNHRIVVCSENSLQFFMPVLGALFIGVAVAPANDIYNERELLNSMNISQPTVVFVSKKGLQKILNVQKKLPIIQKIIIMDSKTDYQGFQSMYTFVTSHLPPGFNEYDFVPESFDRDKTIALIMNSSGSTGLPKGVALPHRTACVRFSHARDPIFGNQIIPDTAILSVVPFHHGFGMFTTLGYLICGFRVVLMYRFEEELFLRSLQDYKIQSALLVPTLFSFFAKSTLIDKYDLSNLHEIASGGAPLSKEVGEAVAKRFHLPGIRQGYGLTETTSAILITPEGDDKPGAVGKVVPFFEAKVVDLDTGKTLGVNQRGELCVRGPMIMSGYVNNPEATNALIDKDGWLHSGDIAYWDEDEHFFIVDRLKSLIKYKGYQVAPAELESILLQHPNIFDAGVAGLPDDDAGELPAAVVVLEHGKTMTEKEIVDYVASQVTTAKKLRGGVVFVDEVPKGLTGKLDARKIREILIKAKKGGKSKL
# Method in brief: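 Biochemical qHTS: compounds run as interplate titrations against purified firefly enzyme, with D-luciferin and ATP each at its KM concentration. Light output recorded by CCD imaging.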
# [3] = qHTS assay to identify small molecule antagonists of the constitutive androstane receptor (CAR) signaling pathway - cell viability counter screen (AID 1224837); note: nearly all actives have a fitted effect of over 45% in size; note: potency is the fitted concentration of half-maximal effect
# Method in brief: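 Cells are seeded, rested 4 hr at 37 C/5% CO2, dosed with compound (15-point series) and 50 nM CITCO, incubated a further 23 hr, and then CellTiter-Fluor reagent is added before fluorescence is read. The line is HepG2 with stable hCAR and CYP2B6-2.2kb.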
# [4] = biological target: Nuclear receptor subfamily 1 group I member 3 (Homo sapiens) (UniProt Q14994); assay: qHTS assay to identify small molecule agonists of the constitutive androstane receptor (CAR) signaling pathway (AID 1224839);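 note: HepG2 cells stably carrying human CAR and a CYP2B6 luciferase reporter; nearly all actives have a fitted effect of over 15% in size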
# Chain of Nuclear receptor subfamily 1 group I member 3 (Homo sapiens) (Q14994 whole entry, looked up): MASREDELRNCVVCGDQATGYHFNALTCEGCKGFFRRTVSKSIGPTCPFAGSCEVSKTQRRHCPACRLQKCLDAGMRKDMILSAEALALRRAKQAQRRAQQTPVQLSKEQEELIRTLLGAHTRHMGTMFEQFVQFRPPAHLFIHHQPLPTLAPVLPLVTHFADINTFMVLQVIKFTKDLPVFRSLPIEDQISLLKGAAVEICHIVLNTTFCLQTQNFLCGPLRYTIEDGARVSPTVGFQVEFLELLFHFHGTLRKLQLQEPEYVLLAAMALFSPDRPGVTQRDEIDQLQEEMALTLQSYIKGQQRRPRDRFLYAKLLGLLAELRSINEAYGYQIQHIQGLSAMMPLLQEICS
# Method in brief: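 Readout: firefly luciferase luminescence via ONE-Glo. System: HepG2 double-stable for hCAR and CYP2B6-2.2kb. Conditions: 15-point compound titration, PK11195 at 0.75 uM final, 24 h incubation.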
# [5] = qHTS assay to identify small molecule antagonists of the estrogen related receptor signaling pathway with the pleiotropic PPARgamma coactivator (PGC) from Tox21 10K library - cell viability counter screen (AID 1224840; active = well fitted cell-killing curve with a large enough effect in the repeat runs, not every such curve was filed as active; note: nearly all actives have a fitted effect of over 40% in size; note: potency is the fitted concentration of half-maximal effect)
# Method in brief: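 Cell viability is measured by CellTiter-Fluor fluorescence in PGC/ERR cells that receive compounds after a 6-hour attachment period and are then incubated 17.5 hours at 37 C.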
# [6] = qHTS assay to identify small molecule agonists of the estrogen related receptor signaling pathway with the pleiotropic PPARgamma coactivator (PGC) from Tox21 10K library (AID 1224842); note: nearly all actives have a fitted effect of over 15% in size; note: potency is the fitted concentration of half-maximal effect
# Method in brief: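 PGC/ERR reporter cell line, 2,000 cells per well, incubated 6 h at 37 C before 23 nL compound in DMSO was added. After 18 h at 37 C, One-Glo luminescence read following 30 min at room temperature.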
# [7] = qHTS assay to identify small molecule agonists of H2AX (AID 1224845; active = well fitted activation curve with a large enough effect in the signal ratio in the repeat runs, not every such curve was filed as active; the % refers to the signal ratio; note: potency is the fitted concentration of half-maximal effect)
# Method in brief: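 Wild-type CHO-K1 cells, plated overnight, exposed 3hr at 37C to 15 concentrations (0.76% DMSO final). Lysed, then HTRF anti-pH2AX (S139) cryptate and anti-H2AX-d2 antibodies, 24 hr room temperature; 665/620 nm emission read.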
# [8] = qHTS assay to identify small molecule antagonists of the estrogen related receptor (ERR) signaling pathway from Tox21 library (AID 1224848); note: nearly all actives have a fitted effect of over 50% in size; note: potency is the fitted concentration of half-maximal effect
# Method in brief: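 Quantitative high-throughput format: ERR reporter cells (2,000/well) pre-incubated 6 h, treated 18 h at 37 C with compounds in DMSO alongside positive and negative controls, then read by ONE-Glo luminescence.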
# [9] = qHTS assay to identify small molecule agonists of the estrogen related receptor (ERR) signaling pathway from Tox21 library (AID 1224849; calls by dose curve; note: nearly all actives have a fitted effect of over 15% in size); settings: ERR reporter cell line, ONE-Glo luciferase, 18 h; at 92.4 µM (top of the series) unless noted
# Method in brief: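 Quantitative HTS in agonist format: NTP ERR cell line, compounds transferred in DMSO after 6 h plating, 18 h incubation at 37 C, ONE-Glo luminescence endpoint.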
# [10] = qHTS RealTime-Glo MT Cell Viability Assay in HEK293 cells - 32 hour (AID 1224868); note: nearly all actives have a fitted effect of over 50% in size; note: potency is the fitted concentration of half-maximal effect; for activity change, negative = cytotoxic: top concentration of the series differs between compounds
# Method in brief: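 Assay medium contained NanoLuc luciferase plus cell-permeant prosubstrate, added with HEK293 cells at 600 cells/well. After 5 h at 37 C/5% CO2 compounds were added; plates stayed at 37 C for 40 h with serial luminescence reads.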
# [11] = A CellTox Green Cytotoxicity Assay to monitor cytotoxicity in HEK293 cells - 0 hour (AID 1224869); note: nearly all actives have a fitted effect of over 50% in size
# Method in brief: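 Dead-cell fluorescence measured kinetically: asymmetric cyanine dye, HEK293, 600 cells/well, 5 h settle, 23 nL cpd/DMSO, 37 C, reads 0–40 h every 8 h.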
# [12] = biological target: Nuclear receptor subfamily 1 group I member 3 (Homo sapiens) (UniProt Q14994); assay: qHTS assay to identify small molecule antagonists of the constitutive androstane receptor (CAR) signaling pathway (AID 1224838);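 note: HepG2 cells stably expressing hCAR with CYP2B6 luciferase reporter stimulated by CITCO; nearly all actives have a fitted effect of over 40% in size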
# Method in brief: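 Luminescence from a CYP2B6-2.2kb promoter reporter in hCAR-expressing HepG2 cells reflects CAR signaling. Cells received compounds at 15 concentrations and 50 nM CITCO (final), then incubated 24 h at 37 C/5% CO2.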
# [13] = qHTS assay to identify small molecule agonists of the hypoxia (HIF-1) signaling pathway - cell viability counter screen (AID 1224844; calls by dose curve; note: nearly all actives have a fitted effect of over 50% in size)
# Method in brief: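 Viability counter screen: HRE-bla ME-180 cells plated 5 hrs before compound addition, treated 17 hrs at 37C and 5% CO2, then CellTiter-Glo added after the FRET reporter read; luminescence after 30 min.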
# [14] = qHTS assay to identify small molecule agonists of the hypoxia (HIF-1) signaling pathway (AID 1224846; active = well fitted activation curve with a large enough effect in the signal ratio in the repeat runs, not every such curve was filed as active; the % refers to the signal ratio)
# Method in brief: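 Agonist mode reporter screen. ME-180 cells stably expressing bla under HRE control received test compounds in DMSO for 17 hrs (37C, 5% CO2), and beta-lactamase activity was then detected with the CCF4-AM FRET substrate.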
# [15] = qHTS assay to identify small molecule agonists of H2AX - cell viability counter screen (AID 1224847; calls by dose curve; note: top concentration of the series differs between compounds; nearly all actives have a fitted effect of over 30% in size)
# Method in brief: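 For this counter screen, overnight-attached CHO-K1 cells received test compounds (15 concentrations, 0.76% DMSO final); 3 hr later at 37C, CellTiter-Glo reagent was added and luminescence recorded after 30 min at room temperature.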
# [16] = qHTS RealTime-Glo MT Cell Viability Assay in HepG2 cells - 24 hour (AID 1224867); note: nearly all actives have a fitted effect of over 50% in size
# Method in brief: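 qHTS, HepG2, 600 cells/well, RealTime-Glo (NanoLuc + prosubstrate) added with cells; 5 h preincubation; DMSO compound addition; 37 C; luminescence at 0/8/16/24/32/40 h.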
# [17] = qHTS RealTime-Glo MT Cell Viability Assay in HepG2 cells - 40 hour (AID 1224870); note: nearly all actives have a fitted effect of over 50% in size
# Method in brief: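 HepG2 cells (600/well) mixed with RealTime-Glo MT reagent, settled 5 h at 37 C/5% CO2 before compound addition. Nonlytic NanoLuc luminescence from viable-cell prosubstrate reduction read repeatedly during 40 h treatment at 37 C.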
# [18] = biological target: Thyrotropin receptor (Homo sapiens) (UniProt P16473); assay: qHTS assay to identify small molecule agonists of the thyroid stimulating hormone receptor (TSHR) signaling pathway (AID 1224843; calls by dose curve; note: nearly all actives have a fitted effect of over 45% in size)
# Chain of Thyrotropin receptor (Homo sapiens) (P16473 whole entry, looked up): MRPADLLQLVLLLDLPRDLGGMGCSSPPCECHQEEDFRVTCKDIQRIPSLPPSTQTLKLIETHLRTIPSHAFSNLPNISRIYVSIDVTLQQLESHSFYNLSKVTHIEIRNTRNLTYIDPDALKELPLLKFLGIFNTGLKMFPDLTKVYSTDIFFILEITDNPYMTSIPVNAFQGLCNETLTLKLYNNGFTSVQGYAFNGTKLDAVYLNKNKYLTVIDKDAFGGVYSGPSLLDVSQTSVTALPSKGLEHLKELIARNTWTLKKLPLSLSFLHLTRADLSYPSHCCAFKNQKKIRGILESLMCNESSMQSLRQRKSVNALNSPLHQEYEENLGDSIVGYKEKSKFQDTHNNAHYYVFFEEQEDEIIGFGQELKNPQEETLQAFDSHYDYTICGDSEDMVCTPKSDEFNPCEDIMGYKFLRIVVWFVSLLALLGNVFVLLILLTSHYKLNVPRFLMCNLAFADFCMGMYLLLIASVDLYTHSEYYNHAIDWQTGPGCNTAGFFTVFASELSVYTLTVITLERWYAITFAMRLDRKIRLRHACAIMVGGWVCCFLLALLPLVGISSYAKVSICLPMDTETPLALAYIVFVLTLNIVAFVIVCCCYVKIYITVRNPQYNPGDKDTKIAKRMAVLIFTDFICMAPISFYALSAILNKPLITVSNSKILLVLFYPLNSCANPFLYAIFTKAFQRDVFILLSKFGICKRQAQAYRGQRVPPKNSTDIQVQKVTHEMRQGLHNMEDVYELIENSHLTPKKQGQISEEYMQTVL
# Method in brief: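 Agonist-mode screen: TSHR HEK293 cells received test chemicals for half an hour at room temperature, then HTRF cAMP detection reagents for one hour prior to fluorescence measurement. Each chemical ran as a 15-concentration series, triplicated.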
# [19] = qHTS assay to identify small molecule agonists of the constitutive androstane receptor (CAR) signaling pathway - cell viability counter screen (AID 1224836); note: nearly all actives have a fitted effect of over 45% in size
# Method in brief: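 Double-stable HepG2 hepatoma cells (hCAR plus CYP2B6-2.2kb) are treated for 23 h at 37 C with test compounds in 15-point concentration series. PK11195 at 0.75 uM final is co-added. Cell viability is quantified by CellTiter-Fluor.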
# [20] = qHTS assay to identify small molecule antagonists of the estrogen related receptor signaling pathway with the pleiotropic PPARgamma coactivator (PGC) from Tox21 10K library (AID 1224841; call rule not given here)
# Method in brief: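 Cells stably carrying the PGC/ERR reporter, seeded at 2,000 per well, received pin-transferred compounds 6 h post-plating. Exposure lasted 18 h at 37 C. Signal: One-Glo luminescence.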
structure (smiles),measurement,setting,value
C=CC(=O)OCCOCCOC(=O)C=C,Potency,[1],38.7 µM (active)
same,Potency,[2],inactive
same,Potency,[3],61.4 µM (active)
same,Potency,[4],inactive
same,Potency,[5],30.8 µM (active)
same,Potency,[6],9.73 µM (active)
same,Potency,[7],56.9 µM (active)
same,Potency,[8],inactive
same,"activity change, positive = activation",[9],-74.8% (active)
same,Potency,[10],34.8 µM (active)
same,Potency,[11],inactive
CC(C)(CO)[N+](=O)[O-],Potency,[1],inactive
same,Potency,[2],inactive
same,Potency,[3],inactive
same,Potency,[12],inactive
same,Potency,[4],inactive
same,Potency,[5],inactive
same,Potency,[13],inactive
same,Potency,[7],inactive
same,Potency,[14],inactive
same,Potency,[15],inactive
same,Potency,[16],inactive
same,Potency,[10],inactive
same,Potency,[11],inactive
same,Potency,[17],inactive
O=C(NCC1CN(c2ccc(N3CCOCC3=O)cc2)C(=O)O1)c1ccc(Cl)s1 (centres undefined),Potency,[1],inactive
same,Potency,[2],inactive
same,Potency,[3],inactive
same,Potency,[6],inactive
same,Potency,[18],inactive
same,Potency,[13],inactive
same,Potency,[7],inactive
same,Potency,[14],inactive
same,Potency,[15],inactive
same,Potency,[8],23.7 µM (active)
same,"activity change, positive = activation",[9],-38.4% [at 42.5 µM]
same,Potency,[16],inactive
same,Potency,[10],inactive
same,Potency,[11],inactive
same,Potency,[17],inactive
CC1CCC(=O)C1=O (centres undefined),Potency,[1],inactive
same,Potency,[2],inactive
same,Potency,[19],inactive
same,Potency,[12],inactive
same,Potency,[18],inactive
same,Potency,[13],inactive
same,Potency,[7],inactive
same,Potency,[14],inactive
same,Potency,[15],inactive
same,Potency,[16],inactive
same,Potency,[10],inactive
same,Potency,[11],inactive
same,Potency,[17],inactive
C=CCOc1ccccc1OCC(O)CNC(C)C (centres undefined),Potency,[1],inactive
same,Potency,[2],inactive
same,Potency,[3],inactive
same,Potency,[12],inactive
same,Potency,[4],inactive
same,Potency,[5],inactive
same,Potency,[20],inactive
same,Potency,[6],inactive
same,Potency,[13],inactive
same,Potency,[7],inactive
same,Potency,[15],inactive
same,Potency,[8],inactive
same,"activity change, positive = activation",[9],4.2% [at 42.5 µM]
same,Potency,[16],inactive
same,Potency,[10],inactive
same,Potency,[11],inactive
same,Potency,[17],inactive
CCC(CC)Nc1ccc(C)c(C)c1,Potency,[1],inactive
same,Potency,[2],inactive
same,Potency,[3],inactive
same,Potency,[12],inactive
same,Potency,[5],inactive
same,Potency,[7],inactive
same,Potency,[14],inactive
same,Potency,[15],inactive
same,Potency,[16],inactive
same,Potency,[10],inactive
same,Potency,[11],inactive
same,Potency,[17],inactive
O=C(O)CC(=O)C(=O)O,Potency,[1],inactive
same,Potency,[2],inactive
same,Potency,[3],inactive
same,Potency,[5],inactive
same,Potency,[18],inactive
same,Potency,[13],inactive
same,Potency,[7],inactive
same,Potency,[14],inactive
same,Potency,[15],inactive
same,Potency,[16],inactive
same,Potency,[10],inactive
same,Potency,[11],inactive
same,Potency,[17],inactive
CC(C)(COC(=O)c1ccccc1)COC(=O)c1ccccc1,Potency,[1],inactive
same,Potency,[2],inactive
same,Potency,[3],inactive
same,Potency,[12],inactive
same,Potency,[5],inactive
same,Potency,[13],inactive
same,Potency,[7],inactive
same,Potency,[14],inactive
same,Potency,[15],inactive
same,Potency,[16],inactive
same,Potency,[10],inactive
same,Potency,[11],inactive
same,Potency,[17],inactive
c1cc(CCCc2ccncc2)ccn1,Potency,[1],inactive
same,Potency,[2],inactive
same,Potency,[3],inactive
same,Potency,[12],inactive
same,Potency,[4],inactive
same,Potency,[5],inactive
same,Potency,[6],inactive
same,Potency,[18],inactive
same,Potency,[13],inactive
same,Potency,[7],inactive
same,Potency,[14],inactive
same,Potency,[15],inactive
same,"activity change, positive = activation",[9],-26.9%
same,Potency,[16],inactive
same,Potency,[10],inactive
same,Potency,[11],inactive
same,Potency,[17],inactive
CCCCNc1ccc(C(=O)OCCOCCOCCOCCOCCOCCOCCOCCOCCOC)cc1,Potency,[1],inactive
same,Potency,[2],inactive
same,Potency,[3],inactive
same,Potency,[12],inactive
same,Potency,[4],inactive
same,Potency,[5],inactive
same,Potency,[20],inactive
same,Potency,[6],inactive
same,Potency,[18],inactive
same,Potency,[13],inactive
same,Potency,[7],inactive
same,Potency,[15],inactive
same,"activity change, positive = activation",[9],-27.3% [at 42.5 µM]
same,Potency,[16],inactive
same,Potency,[11],inactive
same,Potency,[17],inactive
CCCCCCCCCCCC(=O)OC[C@@H](O)[C@H]1OC[C@H](OCCO)[C@H]1OCCO,Potency,[1],inactive
same,Potency,[2],inactive
same,Potency,[3],inactive
same,Potency,[12],inactive
same,Potency,[4],inactive
same,Potency,[5],inactive
same,Potency,[18],inactive
same,Potency,[13],inactive
same,Potency,[7],inactive
same,Potency,[14],inactive
same,Potency,[15],inactive
same,Potency,[16],inactive
same,Potency,[10],inactive
same,Potency,[11],inactive
same,Potency,[17],inactive
NC(N)=NCCC[C@H](N)C(=O)O,"viability change, negative = cytotoxic",[1],3.84% [at 8.39 µM]
same,"activity change, negative = inhibition",[2],0.418% [at 10.5 µM]
same,"activity change, negative = cytotoxicity",[3],-4.98% [at 8.39 µM]
same,"activity, negative = inhibition",[20],-5.77% [at 8.39 µM]
same,activation,[6],-1.51% [at 8.39 µM]
same,activation,[18],-0.151% [at 8.39 µM]
same,"activity change, negative = cytotoxicity",[13],-0.141% [at 6.97 µM]
same,activation (H2AX phosphorylation),[7],-0.995% [at 14 µM]
same,"activity change, negative = cytotoxicity",[15],0.155% [at 14 µM]
same,"activity, negative = inhibition",[8],11% [at 8.39 µM]
same,"activity change, positive = activation",[9],5.81% [at 8.39 µM]
same,"activity change, negative = cytotoxicity",[16],3.74% [at 6.97 µM]
same,"activity change, negative = cytotoxic",[10],5.15% [at 6.97 µM]
same,cytotoxicity,[11],-14.4% [at 6.97 µM]
same,"activity change, negative = cytotoxic",[17],2.25% [at 6.97 µM]
CC1OC(=O)C(C)OC1=O (centres undefined),Potency,[1],inactive
same,Potency,[2],inactive
same,Potency,[3],inactive
same,Potency,[12],inactive
same,Potency,[5],inactive
same,Potency,[18],inactive
same,Potency,[7],inactive
same,Potency,[14],inactive
same,Potency,[15],inactive
same,Potency,[16],inactive
same,Potency,[10],inactive
same,Potency,[11],inactive
same,Potency,[17],inactive
